Screens (PubChem BioAssay)
Hits are enriched below; roughly 2.3% of the tested compounds scored in any of these assays.
CHO-K1 Ca PAM: counter-screen for M1 PAMs: effect in parental CHO-K1 cells | ATP EC20, Fluo-8 calcium fluorescence; 0% at ATP EC20, 100% at ATP max | 360,000 tested, 0.02% active | AID 602247 | activation, % at 3 µM;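 active = activation above the run cutoff, the mean activation of all test compounds plus 3 SD, cut at about 40% in these data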;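 also: peak over basal fluorescence ratio in a 140 s read after ATP addition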
CHO-K1 Ca ag: nonselective activator or artifact in parental CHO-K1 cells | Fluo-8 calcium fluorescence; scaled to maximal ATP response, vehicle zero | activation, % at 3 µM | 360,000 tested, 0.48% active; in the data active = activation above about 15%;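 also: untransfected CHO-K1 host cells lacking M1 receptor as counterscreen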
CHO-K1 Ca antag: M1 antagonist counterscreen hit in parental CHO-K1 cells; ATP-induced calcium, Fluo-8 fluorescence; inhibition, % at 3 µM; 360,000 tested, 0.6% active; AID 602250;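 active = inhibition above a per-plate cutoff, the plate's mean sample inhibition plus 3 SD, cut at about 24% in these data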
CHRM1 agonist: activates human CHRM1 receptor; P11229; CHO-K1 hM1, Fluo-8 calcium fluorescence, agonist mode; 0% DMSO, 100% acetylcholine EC100; activation, % at 3 µM; 360,000 tested, 0.33% active;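 active = activation above the run's mean compound activation plus 3 SD, cut at about 16% in these data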;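 also: peak over basal fluorescence ratio within a 140 s kinetic read after compound addition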
Target sequence (P11229 whole entry, looked up): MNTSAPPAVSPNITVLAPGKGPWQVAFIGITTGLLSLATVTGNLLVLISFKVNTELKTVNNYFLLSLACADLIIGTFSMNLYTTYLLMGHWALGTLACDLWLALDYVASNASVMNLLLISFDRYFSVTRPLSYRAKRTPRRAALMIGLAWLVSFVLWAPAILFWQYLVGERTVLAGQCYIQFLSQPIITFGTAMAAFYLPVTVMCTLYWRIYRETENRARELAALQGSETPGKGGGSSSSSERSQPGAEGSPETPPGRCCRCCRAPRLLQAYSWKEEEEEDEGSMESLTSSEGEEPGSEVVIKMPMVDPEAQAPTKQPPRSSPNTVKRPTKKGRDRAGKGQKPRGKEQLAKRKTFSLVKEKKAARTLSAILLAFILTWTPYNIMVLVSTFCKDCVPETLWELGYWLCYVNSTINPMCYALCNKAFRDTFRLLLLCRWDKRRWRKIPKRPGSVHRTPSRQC
CHRM1 PAM: potentiates human M1 receptor response to acetylcholine; CHO-K1 hM1, Fluo-8 calcium fluorescence, ACh EC20; 0% = ACh EC20, 100% = maximal ACh; P11229; 360,000 tested, 0.088% active; activation, % at 3 µM; in the data active = activation above about 19%, passing the limit was not always enough
CHRM1 antagonist: human CHRM1 antagonism; 360,000 tested, 1.3% active; inhibition, % at 3 µM; CHO-K1 hM1, Fluo-8 calcium fluorescence, ACh EC80 antagonist;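 active = percent inhibition above its own plate's cutoff, namely the mean of that plate's compound wells plus 3 SD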;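 also: peak over basal fluorescence ratio during 140 s after agonist addition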
A number is an active result; – = inactive; · = no result given.

SMILES | CHO-K1 Ca PAM | CHO-K1 Ca ag | CHO-K1 Ca antag | CHRM1 agonist | CHRM1 PAM | CHRM1 antagonist
CN(CC(=O)NCc1ccc(F)cc1)CC(=O)Nc1ccc(Cl)c(C(F)(F)F)c1 | – | – | – | 16.2 | – | –
Cc1ccc(S(=O)(=O)CCC(=O)OCC(=O)N(C)CC(=O)Nc2ccc(F)cc2)cc1 | – | – | – | – | – | 20
COCCCn1cc(CN(C)C2CN(Cc3cn(CCCOC)nn3)S(=O)(=O)C2)nn1 (stereo not drawn) | – | – | – | · | · | ·
O=C(NCc1ccco1)c1ccc2c(c1)N(Cc1ccccc1)C(=O)CS2 | – | – | – | – | – | –
CCO[C@H]1OC(C(=O)N2CCOCC2)=C[C@@H](c2ccccc2)[C@@H]1CCCO | – | – | – | – | – | 67
O=[N+]([O-])c1cccc(/C(=N/N=C/c2ccccc2Br)C23CN4CN(CN(C4)C2)C3)c1 | – | – | – | – | – | 43
Brc1ccc2ncnc(Nc3cccc4ccccc34)c2c1 | – | 19.4 | – | – | – | –
CCCN(C(=O)CSCc1ccc(C)cc1)c1c(N)n(Cc2ccccc2)c(=O)[nH]c1=O | – | – | – | – | – | –
Cc1ccc(S(=O)(=O)N(C)C[C@@H]2OCc3cnnn3CCCC(=O)N([C@@H](C)CO)C[C@H]2C)cc1 | – | – | – | – | – | –
COc1ccc(C2c3[nH]c4ccccc4c3CCN2C(=O)c2ccccc2C(C)=O)c(F)c1 (stereo not drawn) | – | – | – | – | – | –
CCO[C@@H]1OC(C(=O)NCc2ccccc2)=C[C@H](c2ccc3c(c2)OCO3)[C@H]1CCCO | – | – | – | – | – | –
C[C@H](CO)N1C[C@H](C)[C@@H](CN(C)S(=O)(=O)c2cccs2)Oc2ccc(NC(=O)CCC(F)(F)F)cc2C1=O | – | – | – | – | – | 57
CC(C)(C)OC(=O)NCc1ccc(CNC(=O)c2[nH]cnc2C(=O)Nc2ccccc2F)cc1 | – | – | – | – | – | –
COc1cccc(-c2c(C(=O)N/N=C/c3cccs3)nnn2-c2nonc2N)c1 | – | 32 | – | 44 | – | –
COc1ccc(-n2nc(C(=O)NCC(=O)Nc3cc(OC)c(OC)c(OC)c3)c3ccccc3c2=O)cc1OC | – | – | – | – | – | 30
COc1ccc(Cn2cc(CN(C)C3CN(Cc4cn(Cc5ccc(OC)cc5)nn4)S(=O)(=O)C3)nn2)cc1 (stereo not drawn) | – | – | – | · | · | ·
CC(C)(C)c1ccc(-n2nc(C#N)c(Cl)cc2=O)cc1 | – | – | 30 | – | – | 45
COc1ccc(NC(=O)C2c3ccccc3OCC(=O)N2Cc2cccnc2)cc1 (stereo not drawn) | – | – | – | · | · | ·
Cn1ncc2cc3c(Nc4ccc(Cl)cc4)cccc3nc21 | – | – | – | – | – | –
CC(=O)OCCCCCCCCCCC[N+]1(C)CCCCC1 | – | – | – | – | – | 65
CN(C)CCC(O)(c1ccccc1)c1ccccc1Cl (stereo not drawn) | – | – | – | – | – | 37.8
CC(C)(C)Cc1c(-c2ccc(C#N)cc2)nc2c(Cl)cc(C(F)(F)F)cn12 | – | – | – | – | – | –
CCCCNC(=O)C1(C)CCN1C(=O)Cc1cccc2ccccc12 (stereo not drawn) | – | – | – | – | – | –
COc1ccc(CCNc2ncnc3cc(OC)c(OC)cc23)cc1OC | – | 16 | – | – | – | –
Cc1cc(C)c2c(n1)nn1c(N3CCN(c4ccccc4)CC3)cc(C)nc21 | – | – | 33.2 | – | – | –
SMILES | CHO-K1 Ca PAM | CHO-K1 Ca ag | CHO-K1 Ca antag | CHRM1 agonist | CHRM1 PAM | CHRM1 antagonist
Cc1ccc(S(=O)(=O)N2C[C@H]3C(=O)C[C@@H](c4ccccc4F)N(S(=O)(=O)c4ccc(C)cc4)[C@H]3C[C@H]2c2ccccc2)cc1 | – | – | 31.0 | – | – | –
CN(C)c1ccc(-c2csc(C(C)(O)c3ccc(F)c(F)c3)n2)cc1 (stereo not drawn) | – | – | – | – | – | 25
Cc1cccc(CSC(=N)N)c1 | – | – | – | – | – | –
N#Cc1cnn2c(=O)[nH]cnc12 | – | – | – | – | – | –
Cc1ccc([C@@H]2CC(=O)[C@@H]3CN(S(=O)(=O)c4ccc(C)cc4)[C@H](c4ccccc4F)C[C@@H]3N2S(=O)(=O)c2ccc(C)cc2)cc1 | – | – | – | – | – | –
CCOc1ccccc1N(CC(=O)N1CCCCCC1)S(=O)(=O)c1ccc(C)cc1 | – | – | – | – | – | –
CCCCn1c(N)c(N(CC)C(=O)c2cc(OC)cc(OC)c2)c(=O)[nH]c1=O | – | 16.4 | – | – | – | –
